Measurements as given in PubChem BioAssay (Tox21).
Results filed as inconclusive are left out. Activity calls are given as the source filed them. Unless noted, calls follow the shape of the dose curve; as a rule, active = well fitted curve in the direction sought with a large enough effect in the repeat runs; inconclusive = weak or mixed curves; inactive = no such curve, though single readings can be large; an effect the other way counts as inactive or inconclusive.

Tests used:
[1] = qHTS assay for identifying genotoxic compounds that show differential cytotoxicity against isogenic chicken DT40 cell lines with known DNA damage response pathways - wild type cell line (AID 743012); also: nearly all actives have a fitted effect of over 60% in size
Outline: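 Using parental DT40 (300 cells/well), compounds delivered in DMSO incubate 40 h at 37 C/5% CO2. CellTiter-Glo reagent then stands 30 min at room temperature, and luminescence gives cell viability.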

[2] = qHTS assay for identifying genotoxic compounds that show differential cytotoxicity against isogenic chicken DT40 cell lines with known DNA damage response pathways - Rad54/Ku70 mutant cell line (AID 743015); also: nearly all actives have a fitted effect of over 60% in size
[3] = qHTS assay to identify small molecule antagonists of the androgen receptor (AR) signaling pathway - cell viability counter screen (AID 743033; also: nearly all actives have a fitted effect of over 45% in size)
[4] = qHTS assay to identify small molecule antagonists of the androgen receptor (AR) signaling pathway using the MDA cell line - cell viability counter screen (AID 743041; also: nearly all actives have a fitted effect of over 45% in size)
Outline: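 MDA-kb2 AR-luc cells (MMTV-luciferase, AR/GR responsive) treated with compounds plus R1881 agonist for 16 h at 37C. CellTiter-Fluor added at 15.5 h; fluorescence read after 30 min in the same wells.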

[5] = qHTS assay to identify small molecule antagonists of the thyroid receptor (TR) signaling pathway - cell viability counter screen (AID 743064); also: nearly all actives have a fitted effect of over 50% in size
Outline: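 GH3.TRE-Luc rat pituitary cells dosed after 4 hr plating, co-stimulated with T3 at 1 nM final, incubated 23.5 h at 37 C. Viability measured in the same wells by CellTiter-Fluor fluorescence after 30 min further at 37 C.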

[6] = qHTS assay to identify small molecule antagonists of the thyroid receptor (TR) signaling pathway (AID 743065); also: series mostly up to about 70 µM; nearly all actives have a fitted effect of over 55% in size
Outline: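 GH3.TRE-Luc rat pituitary cells (two TREs driving luciferase) were dosed with compound, then stimulated with 1 nM T3 (final) for 23.5 h at 37 C. ONE-Glo luminescence was the read-out, with CellTiter-Fluor fluorescence as the cytotoxicity counter-screen.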

[7] = test system: thyroid hormone receptor (rat, GH3 cells); assay: qHTS assay to identify small molecule agonists of the thyroid receptor (TR) signaling pathway (AID 743066; calls by dose curve)
[8] = qHTS assay to identify small molecule antagonists of the estrogen receptor alpha (ER-alpha) signaling pathway - cell viability counter screen (AID 743074; calls by dose curve;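 also: HEK293 cells carrying ER-alpha-UAS-bla reporter stimulated with 17beta-estradiol; nearly all actives have a fitted effect of over 45% in size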)
[9] = qHTS assay to identify small molecule antagonists of the estrogen receptor alpha (ER-alpha) signaling pathway using the BG1 cell line - cell viability counter screen (AID 743081);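 also: compound given together with 17beta-estradiol as the ER stimulus; series mostly up to about 70 µM; nearly all actives have a fitted effect of over 45% in size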
[10] = target: Aromatase (Homo sapiens) (UniProt P11511); assay: qHTS assay to identify aromatase inhibitors (AID 743083); also: series mostly up to about 70 µM; nearly all actives have a fitted effect of over 55% in size
Sequence of Aromatase (Homo sapiens) (P11511 whole entry, looked up): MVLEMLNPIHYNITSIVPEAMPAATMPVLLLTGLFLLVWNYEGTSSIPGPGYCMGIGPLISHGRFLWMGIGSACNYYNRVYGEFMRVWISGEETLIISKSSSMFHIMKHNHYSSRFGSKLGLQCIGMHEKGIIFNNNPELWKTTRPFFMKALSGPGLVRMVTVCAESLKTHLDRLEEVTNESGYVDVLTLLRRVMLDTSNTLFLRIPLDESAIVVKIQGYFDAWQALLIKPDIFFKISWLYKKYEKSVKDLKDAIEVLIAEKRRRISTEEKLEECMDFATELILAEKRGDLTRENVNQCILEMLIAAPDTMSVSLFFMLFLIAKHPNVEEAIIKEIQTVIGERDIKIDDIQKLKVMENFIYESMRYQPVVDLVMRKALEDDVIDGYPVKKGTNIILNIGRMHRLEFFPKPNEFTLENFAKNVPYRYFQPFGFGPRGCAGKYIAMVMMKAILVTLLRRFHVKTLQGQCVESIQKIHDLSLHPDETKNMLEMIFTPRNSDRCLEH

[11] = qHTS assay to identify aromatase inhibitors - cell viability counter screen (AID 743084);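 also: cells stimulated with testosterone during compound exposure; nearly all actives have a fitted effect of over 55% in size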
[12] = qHTS assay for identifying genotoxic compounds that show differential cytotoxicity against isogenic chicken DT40 cell lines with known DNA damage response pathways - Rev3 mutant cell line (AID 743014); also: nearly all actives have a fitted effect of over 55% in size
[13] = target: Estrogen receptor (Homo sapiens) (UniProt P03372); assay: qHTS assay to identify small molecule antagonists of the estrogen receptor alpha (ER-alpha) signaling pathway (AID 743069; active = well fitted curve in the direction sought with a large enough effect in the signal ratio in the repeat runs, not every such curve was filed as active; the % refers to the signal ratio)
Sequence of Estrogen receptor (Homo sapiens) (P03372 whole entry, looked up): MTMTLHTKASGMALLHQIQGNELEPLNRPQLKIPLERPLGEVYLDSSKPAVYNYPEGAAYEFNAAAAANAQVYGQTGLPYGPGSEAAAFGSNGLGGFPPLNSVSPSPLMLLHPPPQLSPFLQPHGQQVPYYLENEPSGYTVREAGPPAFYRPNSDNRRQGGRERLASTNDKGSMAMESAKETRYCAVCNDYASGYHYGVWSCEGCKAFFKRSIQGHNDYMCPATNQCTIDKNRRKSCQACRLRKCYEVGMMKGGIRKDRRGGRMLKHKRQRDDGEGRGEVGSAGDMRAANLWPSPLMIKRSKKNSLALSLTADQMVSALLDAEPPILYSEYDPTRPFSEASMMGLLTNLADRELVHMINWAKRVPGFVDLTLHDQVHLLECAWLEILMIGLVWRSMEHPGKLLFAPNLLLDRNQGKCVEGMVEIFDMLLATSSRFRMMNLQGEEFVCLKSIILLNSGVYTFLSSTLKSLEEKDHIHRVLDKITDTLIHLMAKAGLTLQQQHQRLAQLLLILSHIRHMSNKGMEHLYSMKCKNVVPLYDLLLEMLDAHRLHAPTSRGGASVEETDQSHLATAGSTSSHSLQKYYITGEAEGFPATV
Outline: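 HEK293 ER-alpha-UAS-bla GripTite cells, held overnight in 2% charcoal-stripped FBS, 5,000 cells/well, preincubated 4 h, then compound plus 17beta-estradiol for 18 h at 37C. Beta-lactamase read by LiveBLAzer B/G FRET substrate, 2 h at room temperature.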

[14] = target: Estrogen receptor (Homo sapiens) (UniProt P03372); assay: qHTS assay to identify small molecule agonists of the estrogen receptor alpha (ER-alpha) signaling pathway (AID 743075; calls by dose curve)
[15] = target: Estrogen receptor (Homo sapiens) (UniProt P03372); assay: qHTS assay to identify small molecule agonists of the estrogen receptor alpha (ER-alpha) signaling pathway using the BG1 cell line (AID 743079); also: nearly all actives have a fitted effect of over 20% in size
[16] = qHTS assay to identify small molecule antagonists of the estrogen receptor alpha (ER-alpha) signaling pathway using the BG1 cell line (AID 743080; calls by dose curve;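 also: BG1 cells stimulated with 17beta-estradiol alongside compound; series mostly up to about 70 µM; nearly all actives have a fitted effect of over 25% in size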)
Outline: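 BG1Luc4E2, endogenous ER-alpha, 4xERE-luc; 5 d charcoal-stripped FBS, phenol red free; 24 h plating; cpd + 17beta-estradiol 21.5 h, 37 C/5% CO2; CellTiter-Fluor viability 30 min, then ONE-Glo luciferase 30 min RT.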

[17] = target: Androgen receptor (Homo sapiens) (UniProt P10275); assay: qHTS assay to identify small molecule antagonists of the androgen receptor (AR) signaling pathway (AID 743035; active = well fitted inhibition curve with a large enough effect in the signal ratio in the repeat runs, not every such curve was filed as active; the % refers to the signal ratio)
Sequence of Androgen receptor (Homo sapiens) (P10275 whole entry, looked up): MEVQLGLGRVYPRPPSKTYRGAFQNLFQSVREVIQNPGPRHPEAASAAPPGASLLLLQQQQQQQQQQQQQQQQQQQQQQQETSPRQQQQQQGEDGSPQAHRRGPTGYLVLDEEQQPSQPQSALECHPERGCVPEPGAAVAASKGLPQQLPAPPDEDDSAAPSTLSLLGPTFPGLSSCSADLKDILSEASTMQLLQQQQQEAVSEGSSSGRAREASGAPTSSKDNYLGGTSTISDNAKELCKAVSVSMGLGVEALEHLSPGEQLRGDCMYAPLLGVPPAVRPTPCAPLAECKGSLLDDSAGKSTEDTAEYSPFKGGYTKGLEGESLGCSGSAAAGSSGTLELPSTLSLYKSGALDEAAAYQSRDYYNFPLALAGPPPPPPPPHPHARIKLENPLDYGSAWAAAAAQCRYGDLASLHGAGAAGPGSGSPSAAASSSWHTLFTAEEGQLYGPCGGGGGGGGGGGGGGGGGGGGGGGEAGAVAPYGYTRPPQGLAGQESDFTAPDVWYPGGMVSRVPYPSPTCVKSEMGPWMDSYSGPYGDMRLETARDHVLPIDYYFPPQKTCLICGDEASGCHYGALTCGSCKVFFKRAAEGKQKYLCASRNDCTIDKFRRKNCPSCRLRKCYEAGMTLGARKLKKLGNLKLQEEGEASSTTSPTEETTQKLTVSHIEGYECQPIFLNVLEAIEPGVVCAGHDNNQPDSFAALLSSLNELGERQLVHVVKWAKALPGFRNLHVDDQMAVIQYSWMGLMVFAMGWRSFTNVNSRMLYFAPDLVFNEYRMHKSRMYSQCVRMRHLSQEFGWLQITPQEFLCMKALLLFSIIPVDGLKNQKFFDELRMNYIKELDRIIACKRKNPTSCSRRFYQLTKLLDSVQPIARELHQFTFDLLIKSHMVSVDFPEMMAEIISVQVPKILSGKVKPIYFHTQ
Outline: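 Using qHTS, AR-UAS-bla GripTite HEK293 cells received compound, then R1881, and were cultured 16 h at 37C/5% CO2 before a 2 h room-temperature LiveBLAzer B/G FRET substrate step and fluorescence measurement.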

[18] = target: Androgen receptor (Homo sapiens) (UniProt P10275); assay: qHTS assay to identify small molecule agonists of the androgen receptor (AR) signaling pathway (AID 743036; active = well fitted activation curve with a large enough effect in the signal ratio in the repeat runs, with a control signal flat, not every such curve was filed as active; the % refers to the signal ratio)
Outline: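 AR-UAS-bla HEK293 cells, plated 4 h before dosing, were treated with compound for 16 h at 37C. beta-Lactamase reporter read after 2 h with LiveBLAzer B/G FRET substrate at room temperature.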

[19] = target: Androgen receptor (Homo sapiens) (UniProt P10275); assay: qHTS assay to identify small molecule antagonists of the androgen receptor (AR) signaling pathway using the MDA cell line (AID 743042; also: nearly all actives have a fitted effect of over 55% in size)
Outline: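 MDA-kb2 breast carcinoma cells carrying MMTV-luciferase (AR/GR responsive) were co-treated with compounds and the agonist R1881 for 16 h at 37C. Inhibition read as ONE-Glo luminescence; CellTiter-Fluor fluorescence measured in parallel for cytotoxicity.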

Measured: Potency

CC(C)c1ccccc1O
not listed: [12] | [13] | [14] | [15] | [16] | [17] | [18] | [19]
inactive: all other assays above

O=C(c1ccc2c(c1)C(=O)OC2=O)c1ccc2c(c1)C(=O)OC2=O
not listed: [6] | [13] | [14] | [15] | [16] | [17] | [18] | [19]
inactive: all other assays above

CN[C@@H]1[C@@H](O)[C@@H](O[C@@H]2[C@H](O)[C@H](O[C@H]3OC(CN)=CC[C@H]3N)[C@@H](N)C[C@H]2N)OCC1(C)O (some centres not stated)
not listed: [13] | [14] | [15] | [16] | [17] | [18] | [19]
inactive: all other assays above

CCC1COC(=O)O1 (configuration not stated)
not listed: [6] | [16] | [17] | [18] | [19]
inactive: all other assays above

C=C(C)C(=O)OC
inactive: [1] | [12] | [2] | [3] | [4] | [5] | [7] | [9] | [10] | [11]

CCCCCCCCCCCCCCCC(=O)NCCO
inactive: [1] | [12] | [3] | [4] | [6] | [7] | [8] | [9] | [10] | [11]

C[C@H]1O[C@H](O[C@H]2[C@H](O)[C@@H](O)[C@@H](O[C@H]3[C@H](O)[C@@H](O)[C@H](O)O[C@@H]3CO)O[C@@H]2CO)[C@H](O)[C@@H](O)[C@@H]1N[C@H]1C=C(CO)[C@@H](O)[C@H](O)[C@H]1O
not listed: [13] | [14] | [15] | [16] | [17] | [18] | [19]
inactive: all other assays above

Cc1cc(C)cc([N+](=O)[O-])c1
not listed: [12] | [16] | [17] | [18] | [19]
inactive: all other assays above

COc1ccc(NS(=O)(=O)c2ccc(N)cc2)nn1
not listed: [2] | [12] | [17] | [18] | [19]
inactive: all other assays above

NC(Cc1c[nH]c2ccccc12)C(=O)O (configuration not stated)
not listed: [5] | [13] | [14] | [15] | [16] | [17] | [18] | [19]
inactive: all other assays above

CCCCC(CC)C(=O)OC(C)C (configuration not stated)
inactive: [2] | [3] | [4] | [5] | [6] | [7] | [8] | [9] | [10] | [11]

SCCSCCS
not listed: [13] | [14] | [15] | [16] | [17] | [18] | [19]
inactive: all other assays above

BrC/C=C/CBr
not listed: [13] | [14] | [15] | [16] | [17] | [18] | [19]
inactive: all other assays above

CCOC(=O)OCC/C(SC(=O)OCC)=C(\C)N(C=O)Cc1cnc(C)nc1N
inactive: [1] | [3] | [4] | [5] | [6] | [7] | [10] | [11]

CCCCCC(=O)OCC
not listed: [1] | [2] | [17] | [18] | [19]
inactive: all other assays above

O=c1cc(O)c(Cl)c[nH]1
inactive: [2] | [3] | [4] | [5] | [8] | [9] | [10] | [11]

C=CCOc1c(Br)cc(C(C)(C)c2cc(Br)c(OCC=C)c(Br)c2)cc1Br
not listed: [6] | [7] | [17] | [18] | [19]
inactive: all other assays above

CCCCCCCC/C=C\CCCCCCCC(=O)OC[C@@H](O)[C@H]1OC[C@H](O)[C@H]1O
not listed: [12] | [16] | [17] | [18] | [19]
inactive: all other assays above

COC(OC)C(C)c1ccccc1 (configuration not stated)
not listed: [12] | [16]
inactive: all other assays above

CCC(C)N (configuration not stated)
not listed: [6] | [12] | [17] | [18] | [19]
inactive: all other assays above

CC(C)(C)c1ccc(C=O)cc1
not listed: [2] | [17] | [18] | [19]
inactive: all other assays above
